In PubChem BioAssay AID1159580 (chemical genetic matrix, 2015):
Screen size: about 5,500 compounds; about 2,000 (36%) were called active. Inconclusive results (about 18%) are left out. Rule as the data show it: active = normalized growth mostly below about 0.91 (no sharp cut-off); inconclusive = no clear call, values can overlap the other calls; inactive = mostly above about 0.92. The list shows a part of the results.

Assay: chemical genetic growth profiling, strain panel (AID 1159580);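 also: tested at 20 µM; growth read once vehicle control cultures reached saturation at 30 °C; 1 = growth at the plate median or of vehicle wells; lower values mean less growth of the strain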
Conditions: S. cerevisiae deletion strains, growth OD

Measured: normalized growth

COc1cccc2c1CCC1=CC(=O)CC[C@@]12C
inactive: locus YAL013W, strain DEP1, active compounds read low 0.996 | locus YAL021C, strain ccr4, active compounds read low 1.02 | locus YAL026C, strain drs2, active compounds read low 1.01 | locus YAL030W, strain snc1, active compounds read low 0.986 | locus YBL061C, strain skt5, active compounds read low 0.989 | locus YBR009C, strain hhf1, active compounds read low 0.992 | locus YBR021W, strain FUR4, active compounds read low 0.966 | locus YBR023C, strain chs3, active compounds read low 1.01 | locus YBR171W, strain sec66, active compounds read low 0.987 | locus YBR229C, strain ROT2, active compounds read low 1 | locus YBR231C, strain swc5, active compounds read low 1.02 | locus YBR279W, strain paf1, active compounds read low 1 | locus YCL011C, strain gbp2, active compounds read low 0.997 | locus YCL016C, strain dcc1, active compounds read low 0.999 | locus YCL029C, strain bik1, active compounds read low 0.985 | locus YCL069W, strain vba3, active compounds read low 0.993 | locus YCR088W, strain abp1, active compounds read low 0.994 | locus YDL005C, strain med2, active compounds read low 1.02 | locus YDL035C, strain GPR1, active compounds read low 0.976 | locus YDL040C, strain nat1, active compounds read low 1 | locus YDL074C, strain BRE1, active compounds read low 0.944 | locus YDL101C, strain DUN1, active compounds read low 1.01 | locus YDL134C, strain PPH21, active compounds read low 0.995 | locus YDL185W, strain tfp1, active compounds read low 1 | locus YDL192W, strain arf1, active compounds read low 0.993 | locus YDR001C, strain nth1, active compounds read low 1 | locus YDR069C, strain doa4, active compounds read low 0.987 | locus YDR101C, strain arx1, active compounds read low 0.981 | locus YDR137W, strain rgp1, active compounds read low 1.07 | locus YDR150W, strain NUM1, active compounds read low 1 | locus YDR159W, strain sac3, active compounds read low 0.997 | locus YDR162C, strain NBP2, active compounds read low 0.966 | locus YDR195W, strain ref2 1.04 | locus YDR297W, strain sur2, active compounds read low 0.995 | locus YDR318W, strain mcm21, active compounds read low 0.973 | locus YDR334W, strain swr1, active compounds read low 1.02 | locus YDR335W, strain msn5, active compounds read low 1.01 | locus YDR388W, active compounds read low 0.989 | locus YDR392W, strain spt3, active compounds read low 0.984 | locus YDR502C, strain sam2, active compounds read low 0.961 | locus YEL003W, strain gim4, active compounds read low 1 | locus YEL037C, strain rad23, active compounds read low 0.993 | locus YEL061C, strain CIN8 (second series), active compounds read low 1.01 | locus YEL061C, strain CIN8, active compounds read low 1 | locus YER015W, strain faa2, active compounds read low 1.01 | locus YER016W, strain bim1, active compounds read low 1 | locus YER110C, active compounds read low 0.983 | locus YER111C, strain swi4, active compounds read low 1 | locus YER155C, strain BEM2 (second series), active compounds read low 0.989 | locus YER155C, strain BEM2, active compounds read low 1 | locus YER167W, strain BCK2, active compounds read low 0.996 | locus YFR010W, strain ubp6, active compounds read low 1.01 | locus YGL078C, strain dbp3, active compounds read low 0.998 | locus YGL086W, strain mad1, active compounds read low 0.987 | locus YGL167C, strain pmr1, active compounds read low 1 | locus YGL173C, strain kem1, active compounds read low 0.993 | locus YGL227W, strain vid30, active compounds read low 1.01 | locus YGL240W, strain doc1, active compounds read low 0.995 | locus YGL248W, strain PDE1, active compounds read low 0.996 | locus YGL253W, strain hxk2, active compounds read low 1.02 | locus YGR078C, strain PAC10, active compounds read low 0.983 | locus YGR135W, strain pre9, active compounds read low 0.939 | locus YGR229C, strain SMI1, active compounds read low 0.98 | locus YGR252W, strain gcn5, active compounds read low 0.814 | locus YHR013C, strain ard1, active compounds read low 0.967 | locus YHR027C, strain rpn1, active compounds read low 1.01 | locus YHR030C, strain SLT2, active compounds read low 0.994 | locus YHR079C, strain IRE1 (second series), active compounds read low 0.973 | locus YHR094C, strain hxt1, active compounds read low 0.998 | locus YHR129C, strain ARP1, active compounds read low 0.995 | locus YHR142W, strain chs7, active compounds read low 0.975 | locus YHR200W, strain rpn10, active compounds read low 0.989 | locus YIL066C, strain RNR3, active compounds read low 0.955 | locus YIL073C, strain SPO22, active compounds read low 0.949 | locus YIL125W, strain kgd1, active compounds read low 0.992 | locus YIR030C, strain dcg1, active compounds read low 0.983 | locus YJL092W, strain hpr5, active compounds read low 1.02 | locus YJL095W, strain BCK1 (second series), active compounds read low 1 | locus YJL095W, strain BCK1, active compounds read low 0.972 | locus YJL115W, strain asf1, active compounds read low 1.01 | locus YJL129C, strain trk1, active compounds read low 0.973 | locus YJL134W, strain LCB3, active compounds read low 1.01 | locus YJL154C, strain vps35, active compounds read low 1 | locus YJL164C, strain tpk1, active compounds read low 0.996 | locus YJL166W, strain qcr8, active compounds read low 0.987 | locus YJL168C, strain set2, active compounds read low 0.984 | locus YJL187C, strain SWE1 (second series), active compounds read low 0.989 | locus YJR043C, strain POL32, active compounds read low 0.97
